Assay outcomes: PubChem BioAssay, National Center for Advancing Translational Sciences (NCATS)
Hits are enriched below; roughly 1.4% of the tested compounds scored in any of these assays.
HTT aggregate = reduces HttQ103-GFP aggregates in PC12 cells | PC12 HttQ103-GFP aggregates, Acumen cytometry, 40 h | Potency, µM (series often up to 46.1 µM), inactives show at the top dose activity change, negative = inhibition, actives largely listed as inhibitors | 220,000 compounds, 1.1% hits | AID 1688; note: % is set by controls: 0 for no effect and ±100 for the full control effect; nearly all actives have a fitted effect of over 60% in size
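Read-out: GFP aggregate count by laser scanning cytometer (488 nm excitation, 500-530 nm emission, 1–25 µm objects >6 SD above background). Cells: PC12, inducible HTTex1-Q103-GFP, 100 nM tebufenozide; compounds titrated.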
ERK EGF block = blocks ERK signaling stimulated by EGF; HEK293-V1b, EGF-stimulated phospho-ERK AlphaScreen; Potency, µM (titrated, usually from 11.5 µM), for the others: top-dose activity change, negative = inhibition, most hits filed as inhibitors; 130,000 compounds, 0.41% hits; AID 1454;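 note: plate controls were stimulated vehicle wells for no effect and unstimulated vehicle basal for full effect; nearly all actives have a fitted effect of over 55% in size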
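Homogeneous cell-based phospho-ERK assay: HEK293/V1b cells in 1% FBS, compound 30 min then EGF 5 min, AlphaScreen luminescence. Activity normalized between DMSO and 25 nM EGF controls; AC50 from Hill modelling.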
HTT cytoprotect = cytoprotection in Huntington HTT-Q103 PC12 cell model; PC12 HTT-Q103 induced, cytoprotection, ATP luminescence, 40 h; 230,000 compounds, 0.14% hits; Potency, µM (doses to about 56.4 µM), for the others: cytoprotection (ATP increase), actives largely listed as activators; note: % of control where 0% means no effect; nearly all actives have a fitted effect of over 45% in size
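PC12 cells stably carrying ecdysone-inducible Htt exon 1 (Q103)–GFP were induced with 100 nM tebufenozide (final) alongside library compounds in a dose series. Cytoprotection was scored as retained ATP by ATPlite luminescence.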
An asterisk follows results filed as active; u = inconclusive; x = not tested or not shown; ! = not confirmed by another sample; [ ] = another dose, or the depositor's remark. Calls come from the whole dose curve; as a rule, active = well fitted curve in the direction sought with a large enough effect; inconclusive = small, poorly fitted or top-dose-only effect, or another doubt; inactive = no such curve, though single readings can be large; an effect the other way counts as inactive or inconclusive. Potency is the fitted concentration of half-maximal effect.

SMILES | HTT aggregate | ERK EGF block | HTT cytoprotect
Cn1c(NCc2ccccc2)nc2c1c(=O)n(Cc1ccccc1)c(=O)n2C | -9.6% | x | -18.4%[10 µM]
COc1ccccc1/C=C1\S/C(=N/NC(=O)c2cccc(Br)c2)NC1=O | 10µM* | x | -84.0%
CC(=O)N1CC=CC1(CC(C)C)C(=O)NCc1ccc(C)o1 (configuration not stated) | x | -0.8% | -40.3%
COc1ccc(-c2ccc3c(n2)CCCN3C[C@H](O)CN2CCCc3nc(-c4ccc(Br)cc4)ccc32)cc1 | x | x | -2.7%[10 µM]
Cc1ccc(CN2CCSc3ccc(C(=O)NCc4ccco4)cc32)cc1 | u | -1.0% | -44.9%
COc1ccccc1CNc1cc(-c2ccccc2OC)ncn1 | x | x | -89.9%
COC(=O)C1=C(C(=O)OC)[C@@H]2N(C)c3ccccc3[C@@]23C[C@@H](C(=O)OC)N(S(=O)(=O)c2ccc(C(F)(F)F)cc2)C3=N1 | x | x | -21.8%[10 µM]
O=C(N/N=C/c1cccc([N+](=O)[O-])c1O)c1cccs1 | 15.8µM* | -1.2% | 4.4%[10 µM]
CCOC(=O)c1sc(NC(=O)CSc2nccc(C)n2)c(C#N)c1C | 12.1% | x | 0.1%
COc1ccc(CNc2ccnc(-c3ccc(N(C)C)cc3)n2)c(OC)c1 | x | x | -79.7%
Cc1ccccc1-c1nc(-n2ccnc2)c2ccccc2n1 | x | 12.9% | 24.9%
O=C(O)c1cccc(Nc2cc(Cl)c3nonc3c2[N+](=O)[O-])c1 | 12.0% | 0.1% | u
C=CCC1(c2ccccc2)Oc2ccccc2-c2nc3cc(Cl)c(Cl)cc3nc21 (configuration not stated) | x | x | -5.2%[10 µM]
Cc1sc(NC(=O)c2ccco2)nc1-c1ccccc1 | -16.2% | x | 0.7%[10 µM]
Cc1ccsc1-c1nc(CSCC(=O)N2CCN(c3ccccc3)CC2)c(C)o1 | 12.6µM* | x | 9.7%
COc1cc(/C=C2/C(=O)c3cccc([N+](=O)[O-])c3C2=O)c(Br)cc1O | -2.6% | 28.2µM* | x
O=C(Nc1ccc(OCC(F)(F)C(F)F)cc1)c1ccncc1 | u | 4.1% | x
Cc1ccc(C(=O)CC(=O)c2cccc(F)c2)c(O)c1 | 22.4µM* | x | 37.2%
S=C(NCCN1CCOCC1)Nc1cccc2ccccc12 | 3.55µM* | 12.8% | -14.9%[10 µM]
CCN(CC)CCCNC(=O)c1cc2c(Cl)nc3ccccc3c2s1 | -18.2% | -11.2% | 1.6%
O=C(N[C@@H](Cc1ccccc1)C(=O)O)c1ccccc1 | x | 4.5% | -40.1%
CC1=CC(=O)c2ccccc2C1=O | -96.5% | -13.4% | -368.4%
NCCC[C@@H](CC(=O)N[C@@H]1CCCC[C@H]1C(=O)N[C@H](CC(=O)N[C@@H](CCC(=O)O)CC(=O)O)Cc1ccccc1)NC(=O)C[C@H](Cc1ccccc1)NC(=O)[C@@H]1CNCC[C@H]1N | x | 1.6% | -33.2%
O=C(O)c1cccc(NC(=O)c2cn(-c3ccccc3)nc2-c2cc3ccccc3o2)c1 | 15.3% | u | 5.2%[10 µM]
Cc1ccc(C)c(NC(=S)NCCSc2ccc(Cl)cc2)c1 | -14.0% | -6.4% | 0.1%[0.074 µM]
SMILES | HTT aggregate | ERK EGF block | HTT cytoprotect
Cn1cc(C2=C(c3ccc(Cl)cc3Cl)C(=O)NC2=O)c2ccccc21 | x | u | 31.6µM*!
Cc1cc(C(=O)N/N=C/c2cc(Cl)cc([N+](=O)[O-])c2O)c2ccccc2n1 | 15.8µM* | -1.4% | -0.1%[10 µM]
Cc1ccc(S(=O)(=O)Nc2ccc(Br)cc2/C=N/n2cnnc2)cc1 | 2.24µM* | x | -25.8%
CN=c1scc(-c2ccco2)n1/N=C/c1ccc(O)c(O)c1 | 8.91µM* | -4.5% | -237.2%
CCN1C(=O)[C@H]2[C@H]3[C@H](O)[C@H](O)C/C(=N/NC(=O)OCc4ccc(OC)cc4)[C@@H]3CC[C@@H]2C1=O | x | x | -14.5%[10 µM]
C=CCNc1nc(-c2c(C)nc3sccn23)cs1 | -19.4% | 5.5% | 21.6%[10 µM]
COc1ccc2c(c1)c1ccccc1n2C | 12.6µM* | x | 0.2%[10 µM]
COc1ccccc1-c1nnc(SCC(=O)NCc2c(C)c(Cl)cc(C(C)C)c2O)o1 | 12.6µM* | x | -24.3%
CC(=O)[C@@]1(O)Cc2c(O)c3c(c(O)c2[C@H](O[C@H]2C[C@H](N)[C@H](O)[C@H](C)O2)C1)C(=O)c1ccccc1C3=O | x | x | -76.0%[1.9 µM]
Cn1nc(C(F)(F)F)c(/C=N/OC(=O)c2ccccc2Cl)c1SCc1ccc(Cl)cc1 | u | x | -78.1%
CC(=O)c1cccc(NC(=O)c2csc3c2CCCCC3)c1 | -16.3% | -12.8% | -7.3%
CCCCn1cnc2c(c(-c3ccccc3)c(-c3ccccc3)n2Cc2ccco2)c1=N | -1.1%[9.22 µM] | -14.6%[57.5 µM] | 0.9%[10 µM]
CCc1cc(C(=O)c2ccc(OC)cc2)c(N)s1 | 0.112µM* | 3.1%[57.5 µM] | x
O=C(c1cnn(C(=O)COc2ccc(Cl)cc2)c1)c1ccccc1O | -28.5% | 4.0% | 34.8%[10 µM]
Cn1nc(-c2ccccn2)nc2c(=O)n(C)c(=O)nc1-2 | u | u | -44.9%[10 µM]
